The supplement of paper PMC8975748
Counter-ions that a name gives are not always drawn.

What follows are molecules tested on Saccharomyces cerevisiae BY4741 SeMeCo community (assay: z-score of subpopulation abundance vs DMSO median, subpopulation auxotrophic for HLU; higher = larger share of this subpopulation than in DMSO controls). Conditions: 10 µM; 24 h; SM minimal medium; subpopulation (auxotrophy): HLU.
Method: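 Fluorescent four-plasmid SeMeCo (self-establishing metabolically cooperating S. cerevisiae BY4741 community; plasmids pH-mRuby2, pL-mWasabi, pU-eCFP, pM-TagRFP657) was grown 24 h in minimal SM medium with each Selleck FDA-approved drug at 10 µM in 384-well plates. Cells were fixed and imaged by high-content confocal microscopy. For each auxotrophic subpopulation (and the prototroph), a z-score gives the deviation from the DMSO vehicle-control population median.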

SMILES	z-score of subpopulation abundance
CCN(C)C(=O)Oc1cccc([C@H](C)N(C)C)c1 [Rivastigmine]	-0.24
CC[C@H]1[C@@H]2C[C@H]3[C@@H]4N(C)c5ccccc5[C@]45C[C@@H]([C@@H]2[C@H]5O)N3[C@@H]1O [Ajmaline]	-0.63
Nc1nc(N)nc(NC2CC2)n1 [Cyromazine]	0.88
CCN(C)C(=O)Oc1cccc([C@H](C)N(C)C)c1 [Rivastigmine Tartrate]	-0.41
N#Cc1nn(-c2c(Cl)cc(C(F)(F)F)cc2Cl)c(N)c1[S+]([O-])C(F)(F)F (stereo not given) [Fipronil]	-1
COc1ccc(C=O)cc1 [p-Anisaldehyde]	-0.91
CN1[C@@H]2CC[C@H]1C[C@@H](OC(=O)C(CO)c1ccccc1)C2 (stereo not given in full) [Atropine sulfate monohydrate]	-0.61
COc1ccc2[nH]cc(CCN)c2c1 [5-Methoxytryptamine]	0.69
COc1cc2c(cc1OC)C1CC(=O)C(CC(C)C)CN1CC2 (stereo not given) [Tetrabenazine (Xenazine)]	-0.31
NCC(O)c1ccc(O)cc1 (racemic) [(+,-)-Octopamine HCl]	-0.28
C[C@@H]1O[C@@H](O[C@H]2C[C@@H](O)[C@]3(CO)[C@H]4[C@H](O)C[C@]5(C)[C@@H](C6=CC(=O)OC6)CC[C@]5(O)[C@@H]4CC[C@]3(O)C2)[C@H](O)[C@H](O)[C@H]1O [Ouabain]	-1.06
O=C(O[C@H]1C[C@H]2CC[C@@H](C1)[N+]21CCCC1)C(O)(c1ccccc1)c1ccccc1 [Trospium chloride]	-0.58
CC[N+](C)(CC)CCOC(=O)C(O)(c1ccccc1)c1ccccc1 [Methylbenactyzine Bromide]	-0.28
CN1C(=O)COc2c(C(=O)NC3CN4CCC3CC4)cc(Cl)cc21 (stereo not given) [Azasetron HCl]	-0.64
CC(C)N(CCC(C(N)=O)(c1ccccc1)c1ccccn1)C(C)C (stereo not given) [Disopyramide]	1.07
CN1[C@@H]2C[C@@H](OC(=O)[C@H](CO)c3ccccc3)C[C@H]1[C@@H]1O[C@@H]12 [Scopolamine HBr trihydrate]	-0.91
C=C[C@H]1CN2CC[C@H]1C[C@H]2[C@H](O)c1ccnc2ccccc12 [Cinchonidine]	-0.48
C=CC[C@]1(O)CC[C@H]2[C@@H]3CCC4=CC(=O)CCC4=C3C=C[C@@]21C [Altrenogest]	0.03
CC[C@@]1(O)C(=O)OCc2c1cc1n(c2=O)Cc2cc3ccccc3nc2-1 [Camptothecin]	-0.42
O=c1[nH]c2ccccc2n1CCCN1CCC(n2c(=O)[nH]c3cc(Cl)ccc32)CC1 [Domperidone]	1.05

SMILES	z-score of subpopulation abundance
CCN(CC)CCOC(=O)C(O)(c1ccccc1)c1ccccc1 [Benactyzine hydrochloride]	0.38
NCCc1c[nH]c2ccc(O)cc12 [Serotonin HCl]	-0.94
CN(C)C(=O)Oc1cccc([N+](C)(C)C)c1 [Neostigmine Bromide]	0.32
CN(C)[C@@H]1C(=O)C(C(N)=O)=C(O)[C@@]2(O)C(=O)C3=C(O)c4c(O)cccc4[C@@](C)(O)[C@H]3C[C@@H]12 [Tetracycline HCl]	0.02
O=C(O[C@H]1C[N+]2(CCCOc3ccccc3)CCC1CC2)C(O)(c1cccs1)c1cccs1 [Aclidinium Bromide]	-0.54
C[N+]1(C)[C@@H]2C[C@@H](OC(=O)[C@H](CO)c3ccccc3)C[C@H]1[C@@H]1O[C@@H]12 [Methscopolamine]	0.5
O=[N+]([O-])C(Br)(CO)CO [Bronopol]	0.49
CC(=O)O[C@H]1C[C@@H]2CC[C@@H]3[C@H](CC[C@@]4(C)[C@H]3C[C@H]([N+]3(C)CCCCC3)[C@@H]4OC(C)=O)[C@@]2(C)C[C@@H]1[N+]1(C)CCCCC1 [Pancuronium dibromide]	-0.5
Oc1cc(Cl)ccc1Oc1ccc(Cl)cc1Cl [Triclosan]	2.87
C[C@H]1O[C@H](O[C@H]2[C@H](O)[C@@H](O)[C@@H](O)[C@H](O)[C@@H]2O)[C@@H](N)C[C@@H]1NC(=N)C(=O)O [Kasugamycin hydrochloride]	0.46
C[N+](C)(C)CCCCCCCCCC[N+](C)(C)C [Decamethonium Bromide]	0
C[N+]12CCC(CC1)C(OC(=O)C(O)(c1ccccc1)c1ccccc1)C2 (stereo not given) [Clidinium Bromide]	-0.31
C#C[C@]1(O)C=C[C@H]2[C@@H]3CCC4=CC(=O)CC[C@@H]4[C@H]3CC[C@@]21CC [Gestodene]	0.11
CN1[C@@H]2CC[C@H]1C[C@@H](OC(=O)[C@H](CO)c1ccccc1)C2 [Hyoscyamine]	0.2
CCOC(=O)Nc1ccc(NCc2ccc(F)cc2)cc1N [Retigabine 2HCl]	-0.42
CCCN1C[C@H](CSC)C[C@@H]2c3cccc4[nH]cc(c34)C[C@H]21 [Pergolide Mesylate]	-0.75
CC(NC(C)(C)C)C(=O)c1cccc(Cl)c1 (stereo not given) [Amfebutamone (Bupropion) HCl]	-0.82
Oc1cccc2cccnc12 [8-Hydroxyquinoline]	-0.85
Nc1ccncc1 [4-Aminopyridine]	0.05
CN1[C@@H]2C[C@@H](OC(=O)[C@H](CO)c3ccccc3)C[C@H]1[C@@H]1O[C@@H]12 [Scopolamine HBr]	-1.08
